Shown are actives, neighbours in structure and some others; about 3% of the full set was active somewhere.
MITF TRPM1 inh – reduces MITF-dependent TRPM1 promoter luciferase signal; AID 488899; inhibition, % at 12.5 µM; SK-MEL-5 TRPM1 promoter luciferase, 24 h; hit rate 0.83% among 330,000;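 active = mean inhibition across replicates of 60% or more, whatever share of single replicates reaches that level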
Peg3 prom inh – inhibitors of Peg3 promoter; inhibition, % at 20 µM; hit rate 1.7% among 360,000; HeLa PEG-Prom luciferase reporter, luminescence, overnight; AID 588405;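 active = inhibition of at least 50% at 20 µM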
EWS-Fli inh – EWS/Fli transcriptional activity inhibition; A673 NR0B1-luciferase reporter, viability-normalised; inhibition, % at 12.6 µM; hit rate 0.67% among 350,000;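 active = mean inhibition of at least 50% after viability correction, with every replicate also passing that limit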;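 note: firefly luciferase signal divided by Alamar Blue viability fluorescence both relative to DMSO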
PAX8 inh HTS – lowers PAX8-driven luciferase in RMG-I cells; RMG-I TPO-luciferase reporter, SteadyGlo, 24 h; inhibition, % at 12.6 µM; hit rate 1.2% among 360,000;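 active = mean replicate inhibition at least 60% with every replicate also reaching 60%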;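 note: luciferase light reporting Pax8 driven TPO promoter activity; plate controls were median of neutral control wells for no effect and mitoxantrone controls for full effect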
Shn3 3UTR inh – inhibitors of Schnurri-3 3'UTR reporter in osteoblasts. hit rate 0.52% among 360,000. inhibition, % at 12.5 µM. Clone20 osteoblast Shn3 3'UTR firefly luciferase, 24 h;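 active = mean inhibition of at least 75% with every replicate also reaching 75%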;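 note: 0% = median of neutral control wells and 100% = pilot-screen positive control compound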
ABHD5 PLIN5 PPI – blocks binding of human ABHD5 to perilipin-5; inhibition, % at 4 µM; Split G. princeps luciferase complementation, luminescence, 4 h; AID 602281; Q00G26+Q8WTS1; hit rate 0.78% among 360,000;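 active = inhibition above the mean inhibition across every tested compound plus 3 SD, cut at about 22% in these data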;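 note: 0% = DMSO only wells and the 100% control is not disclosed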
Target sequence (Q00G26 whole entry, looked up): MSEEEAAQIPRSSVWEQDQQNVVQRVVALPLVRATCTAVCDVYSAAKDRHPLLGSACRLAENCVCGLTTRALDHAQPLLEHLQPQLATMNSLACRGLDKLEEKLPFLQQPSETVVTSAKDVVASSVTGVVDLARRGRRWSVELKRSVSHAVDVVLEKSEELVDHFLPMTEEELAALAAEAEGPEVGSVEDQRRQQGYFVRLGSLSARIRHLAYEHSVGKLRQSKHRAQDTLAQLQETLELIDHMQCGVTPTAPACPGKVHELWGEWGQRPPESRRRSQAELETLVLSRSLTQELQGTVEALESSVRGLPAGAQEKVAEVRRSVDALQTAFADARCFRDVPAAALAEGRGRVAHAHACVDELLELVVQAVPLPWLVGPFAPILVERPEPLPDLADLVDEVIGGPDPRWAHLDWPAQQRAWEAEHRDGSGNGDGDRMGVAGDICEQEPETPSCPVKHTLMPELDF
Target sequence (Q8WTS1 whole entry, looked up): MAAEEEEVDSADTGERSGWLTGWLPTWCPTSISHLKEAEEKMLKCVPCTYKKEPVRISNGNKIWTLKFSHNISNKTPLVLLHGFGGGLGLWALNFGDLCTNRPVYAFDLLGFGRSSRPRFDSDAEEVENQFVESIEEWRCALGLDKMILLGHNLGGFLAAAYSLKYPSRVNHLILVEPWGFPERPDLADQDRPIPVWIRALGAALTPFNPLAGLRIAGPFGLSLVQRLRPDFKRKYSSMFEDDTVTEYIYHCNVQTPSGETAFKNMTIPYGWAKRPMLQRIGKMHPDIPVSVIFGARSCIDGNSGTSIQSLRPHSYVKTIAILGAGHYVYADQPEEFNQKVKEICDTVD
An asterisk follows results filed as active; . = no result given; ! = not confirmed by another sample.

SMILES	MITF TRPM1 inh	Peg3 prom inh	EWS-Fli inh	PAX8 inh HTS	Shn3 3UTR inh	ABHD5 PLIN5 PPI
C[C@@H]1CCCCO[C@@H](CN(C)S(C)(=O)=O)[C@@H](C)CN([C@H](C)CO)C(=O)c2cc(NS(=O)(=O)c3ccc(F)cc3)ccc2O1	.	.	-6	-6	.	.
O=C(Nc1ccc(Cl)cc1)N[C@@H]1CC[C@@H](CCn2cc(-c3ccccc3F)nn2)O[C@H]1CO	.	.	-27	-13	.	.
C[C@@H]1CN([C@H](C)CO)S(=O)(=O)c2ccc(/C=C/c3ccccc3)cc2O[C@@H]1CN(C)C(=O)c1ccc2c(c1)OCO2	.	.	12	.	.	.
COc1ccc(C(=O)C[n+]2cc(-c3ccc(OC)cc3)n3c2CCCC3)cc1	39	7	19	72*!	43	5
COc1ccccc1N(CC(=O)Nc1ccc(S(=O)(=O)N2CCOCC2)cc1)S(C)(=O)=O	.	-2	6	10	-3	0
c1ccc(Nc2nc(NCc3ccco3)c3ccccc3n2)cc1	5	-68	9	67*	67	-1
COc1ccc(-c2cc(NC=O)c3ncc(-c4ccc(C(C)=O)cc4)n3c2)cn1	.	57*	43	65*	22	1
O=C(Nc1ccc([N+](=O)[O-])cc1)/C(=C/c1cccc([N+](=O)[O-])c1)NC(=O)C1CCCCC1	-8	26	.	.	19	-2
Cc1ccc(-c2onc(C)c2C)cc1S(=O)(=O)N1CCOc2ccccc21	11	52*	.	16	55	-2
COc1cc2c(c(OC)c1OC)-c1ccc(SC)c(=O)cc1C(NC=O)CC2 (stereo not drawn)	64*	-14	62*	100*	6	-6
COc1ccc(-c2sc3cc4c(cc3c2C#CC2(N)CCCCC2)OCO4)cc1	14	93*	5	5	-4	-2
CN1CCN(C(=O)Nc2ccc3c(c2)N(C)C(=O)c2ccccc2S3)CC1	3	4	1	2	-3	-11
CC1(C(=O)NCc2ccccc2)Cc2c(-c3cccc(C(N)=O)c3)ccnc2O1 (stereo not drawn)	.	-9	58*	51	17	0
CCN(CC)CCNc1c(C)cc(CO)c(Cl)c1C	.	72*	12	38	5	1
CC(Oc1ccc(F)cc1)C(=O)Nc1cc(S(=O)(=O)N2CCCCC2)ccc1N1CCN(C)CC1 (stereo not drawn)	9	12	11	2	4	1
c1ccc2c(-c3[nH]ncc3CNCCCn3ncc4ccccc43)cccc2c1	12	41	7	19	90*	3
C/C=C/c1ccc([C@H]2[C@H](CO)N3CCCCN(S(=O)(=O)c4cccs4)C[C@@H]23)cc1	.	.	.	-32	.	.
C[C@@H]1CN([C@H](C)CO)C(=O)c2cc(NS(=O)(=O)c3ccc(Cl)cc3)ccc2O[C@@H](C)CCCCO[C@H]1CN(C)C(=O)Nc1ccc(C(F)(F)F)cc1	.	.	33	102*	.	.
CC(=O)N1N=C(c2ccc(NS(=O)(=O)c3ccccc3)cc2)CC1c1ccco1 (stereo not drawn)	9	25	54*	27	14	-6
C[C@@H]1CCCCO[C@H](CN(C)Cc2ccc(Cl)c(Cl)c2)[C@@H](C)CN([C@H](C)CO)C(=O)c2cc(NC(=O)CCCCCC(=O)Nc3ccccc3N)ccc2O1	.	.	9	73*	.	.
C=CCN(C(=O)CSc1nc2c(sc3ccccc32)c(=O)n1CCN(CC)CC)c1ccccc1	6	64*	14	-57	28	-7
Nc1nnc(SCC(=O)Nc2ccc(N3CCOCC3)cc2)s1	-5	-34	-24	-4	91*	-2
COc1ccc(Nc2nc(NCCO)nc(N3CCCC3)n2)cc1	-1	5	-7	3	-5	9
Oc1c(C(Nc2cccc(C(F)(F)F)c2)c2ccncc2)ccc2cccnc12 (stereo not drawn)	65*	18	15	48	97*	4
C[C@H]1CN([C@@H](C)CO)C(=O)Cc2cc(N(C)C)ccc2O[C@@H]1CN(C)Cc1ccc(Cl)c(Cl)c1	.	.	2	28	.	.
SMILES	MITF TRPM1 inh	Peg3 prom inh	EWS-Fli inh	PAX8 inh HTS	Shn3 3UTR inh	ABHD5 PLIN5 PPI
Cc1cccc(NC(=O)Nc2ccc(Oc3c(F)c(F)c(F)c(F)c3F)cc2)c1	11	16	30	.	40	-3
COc1ccc([C@H]2CC(=O)C=C(c3cc(Cl)ccc3OC)C2)cc1	18	16	47	32	-11	-2
Cc1ccc(-c2nc(Nc3cccc(O)c3)c3ccccc3n2)cc1	-10	10	-10	1	8	1
COc1ccc(N/N=C/c2c(C(=O)O)ccc3ccccc23)cc1	.	38	-20	62*	93*	4
COc1ccc(C#Cc2cnc3c(c2)C(=O)N([C@H](C)CO)C[C@H](C)[C@H](CN(C)S(=O)(=O)c2cccc(F)c2)O3)cc1OC	.	.	9	.	.	.
C[C@@H]1CN([C@@H](C)CO)C(=O)c2cc(N(C)C)ccc2O[C@@H](C)CCCCO[C@@H]1CN(C)C(=O)CCCN(C)C	.	.	5	-10	.	.
COc1ccc2c(/C=N/Nc3ccc(C(=O)O)cc3)c[nH]c2c1	-19	-184	-147	-56	-44	-14
CC1(C)C2CC=C(/C=N/NC(=S)Nc3cccnc3)C1C2 (stereo not drawn)	10	16	4	-7	2	0
CC(C)C[C@H](NC(=O)c1nc[nH]c1C(=O)N[C@@H](CC(C)C)C(=O)OC(C)(C)C)C(=O)OC(C)(C)C	.	33	24	66*	46	-3
COc1ccc(NC(=O)N(C)C[C@H]2Oc3c(NS(=O)(=O)c4ccccc4)cccc3C(=O)N([C@@H](C)CO)C[C@@H]2C)cc1	.	.	-1	-8	.	.
C[C@@H]1CCCCO[C@@H](CN(C)Cc2ccc(C(=O)O)cc2)[C@H](C)CN([C@H](C)CO)C(=O)c2cc(NC(=O)Nc3cccc4ccccc34)ccc2O1	.	.	-1	6	.	.
FC(F)(F)c1cccc(NC(=S)NCc2ccc(Cl)cc2)c1	3	40	.	17	27	-4
COc1ccc(NC(=O)Nc2ccc3c(c2)C(=O)N([C@@H](C)CO)C[C@@H](C)[C@@H](CN(C)Cc2ccc(-c4ccccc4)cc2)O3)cc1	.	.	4	.	.	.
COc1ccc(C(=O)/C=C/c2ccc(N(C)C)cc2)c(OC)c1	-14	-43	40	23	-5	1
O=C1c2cccc3cccc(c23)C(=O)N1CCN1CCN(CC(O)COc2ccc3ccccc3c2)CC1 (stereo not drawn)	-7	79*	2	-7	27	13
O=C(Nc1cc(S(=O)(=O)N2CCOCC2)ccc1N1CCOCC1)c1ccc([N+](=O)[O-])s1	83*	3	25	4	20	-7
C[C@H]1CN([C@@H](C)CO)C(=O)Cc2cc(NS(=O)(=O)c3cccs3)ccc2O[C@H]1CN(C)Cc1ccc(Cl)c(Cl)c1	.	.	23	.	.	.
Cc1cc(N2CCN(Cc3nc(-c4ccc(Cl)cc4)oc3C)CC2)cc(C)n1	10	22	3	22	21	19
C[C@@H]1CN([C@@H](C)CO)C(=O)c2cc(NS(=O)(=O)c3ccccc3)ccc2O[C@@H](C)CCCCO[C@@H]1CN(C)Cc1ccc(C(F)(F)F)cc1	.	.	-9	106*	.	.

Screening results deposited in PubChem by several laboratories.
